About 2,700 (4%) of roughly 68,000 compounds showed an effect of 50% or more. The list comes from a sample in which strong results are over-represented; it also holds similar structures and randomly drawn compounds.

The test system of the experiment is Plasmodium berghei. Briefly: Screen against P. berghei liver stage (PbLuc), transformed with Luciferase, at 2uM. Format: functional, HepG2. To be noted: tested at 2 uM.
On to `Cc1ccc(N(C)Cc2nnnn2C2CC2)c(C)c1`, for which the INHIBITION turned out to be -11.28%.

On to `CNC(=O)CN(C)c1cncc(OCc2ccccc2)n1`, for which the INHIBITION is on record as -22.24%.

As to `O=S(=O)(c1ccc2c(c1)OCCO2)N1CCc2ccccc2C1`, the INHIBITION was determined as 50.57%.

`Cc1nn(C)c(C)c1C(=O)N1CCN(C(=O)CC2CCCCC2)CC1`: the INHIBITION is on record as 43.44%.

As for `Cc1noc(C(C)N(C)CC(=O)NCCc2ccc(Cl)cc2)n1` (centres undefined), the INHIBITION is reported as 11.8%.

As for `Cn1ccnc1CN1CCN(CC(O)c2cccc(F)c2)CC1` (centres undefined), the INHIBITION is -0.3%.

Take `O=C(c1cccn1Cc1cccs1)N1CCN(C(=O)C2CC2)CC1`: the INHIBITION was -72.53%.

For the compound `CCN1CCCC12CCCN(c1ncccn1)C2` (centres undefined), the INHIBITION is recorded as -23.31%.

On to `CC(C)c1cc(C(=O)N2CCc3nc(C4CCCN4)ncc3C2)cs1` (centres undefined), for which the INHIBITION came out at 67.83%.

Regarding `CC(C)N(C)Cc1cnc2n1CCN(S(=O)(=O)c1ccccc1)C2`, the INHIBITION is reported as 29.3%.

As for `Cc1nc(-c2cc(C(=O)O)co2)cs1`, the INHIBITION is listed as 9.95%.

On to `Cn1ccnc1CN1CCCN(C(=O)COC2CCCC2)CC1`, for which the INHIBITION is 28.18%.

Turning to `CCC(C)S(=O)(=O)N1CCc2nc(C3CCNCC3)ncc2C1` (centres undefined), the INHIBITION is -0.83%.

With `CNC(=O)CN1CCCC12CCN(C(=O)c1ccoc1)CC2`, the INHIBITION is listed as 23.09%.

As to `CSCC(=O)N1CCCC(n2ccnc2C(C)C)C1` (centres undefined), the INHIBITION was -47.97%.

With `CCn1cc(NC(=O)C(C)n2ncc(Cl)c2C)c(C(=O)NC)n1` (centres undefined), the INHIBITION is -28.77%.

With `CN(C)c1nccc(N(C)C2CCCCC2)n1`, the INHIBITION was 38.67%.

Take `CC(=O)c1cccc(NS(=O)(=O)c2cc(C)c(C(=O)O)s2)c1`: the INHIBITION is listed as -18.41%.

In the case of `Cc1nnc(SCCNc2cc(C3CC3)ncn2)s1`, the INHIBITION is reported as 12.17%.

As to `CC(Cn1cncn1)NCc1csc2c1CCCC2` (centres undefined), the INHIBITION is listed as 26.75%.

In the case of `Cc1cnc(C(=O)N2C[C@@H]3CC[C@H]2CN(Cc2cscn2)C3)[nH]1`, the INHIBITION was -0.62%.

In the case of `Nc1ncccc1CN1C[C@H]2CC[C@@H](C1)N(CC1CC1)C2=O`, the INHIBITION stood at 70.26%.

As to `CN(Cc1ccccc1)C(=O)Cn1nc(N2CCSCC2)ccc1=O`, the INHIBITION is 22.88%.

In the case of `Cc1ccc2c(c1)C(=O)NCC1(CCN(C(=O)c3csc(C)c3)CC1)O2`, the INHIBITION is 38.75%.

For the compound `CCN1C[C@@H]2[C@@H](OC)CCN(S(=O)(=O)c3ccccc3F)[C@@H]2C1`, the INHIBITION is reported as -22.38%.

On to `CC(CNC(=O)c1c[nH]nn1)Oc1ccccc1Br` (centres undefined), for which the INHIBITION is on record as 67.83%.

On to `CC(C)(O)c1cc(CC2(NCC3CCCCC3)COC2)no1`, for which the INHIBITION is given as -24.31%.

Regarding `CSCc1ccc(C(=O)NCCCNc2ccc(C(F)(F)F)cn2)cc1`, the INHIBITION is on record as 6.77%.

With `Cc1ncc(CNC2CCCN(Cc3noc(C4CC4)n3)C2)s1` (centres undefined), the INHIBITION is listed as 18.46%.

Turning to `c1ccc(C2CCN(c3ncnc4c3CCNC4)CC2)cc1`, the INHIBITION is reported as -3.14%.

Turning to `CC(Cn1cccn1)NCc1nc(-c2cccnc2)no1` (centres undefined), the INHIBITION came to -15.36%.

For the compound `CCN1CC[C@@]2(C(=O)N3CCOCC3)CCN(S(=O)(=O)CC)CC[C@@H]12`, the INHIBITION is listed as 46.32%.

For `CC(CO)N(C)C(=O)c1cn(-c2ccc(Br)cc2)cn1` (centres undefined), the INHIBITION is listed as -33.03%.

Turning to `O=C1CC[C@@H]2[C@@H](CCN2C(=O)c2ccsc2)N1Cc1ccncc1`, the INHIBITION is 37.48%.

As to `CS(=O)(=O)N1CCC2(CC1)COC(COc1cccnc1)C2` (centres undefined), the INHIBITION is recorded as 19.91%.

`Cc1ccsc1CN(C)CCc1scnc1C`: the INHIBITION was found to be 57.75%.

Consider `Cc1cc(CN2CCC(c3ccnn3CCO)CC2)no1`, for which the INHIBITION is recorded as 20.28%.

Take `O=C(NC[C@H]1C[C@@H]2CN(C(=O)c3ccno3)C[C@@H]2O1)C1CCC1`: the INHIBITION is reported as 55.52%.

In the case of `CC(C)c1nsc(NC2CCOC3(CCCC3)C2)n1` (centres undefined), the INHIBITION was 30.06%.

In the case of `CN(CCCNc1cc(N2CCCC2CO)ncn1)S(C)(=O)=O` (centres undefined), the INHIBITION is 22.75%.

On to `CCCN1CCN(C(=O)c2ccc3ccccc3n2)[C@H]2CS(=O)(=O)C[C@H]21`, for which the INHIBITION was 57.21%.

In the case of `CC(C)NC(=O)Cn1cc(OCc2ccc(F)cc2)c(=O)cc1CO`, the INHIBITION stood at 14.65%.

Take `O=C(NC1CCCC1)C1CCN(c2cc(-n3ccnc3)ncn2)CC1`: the INHIBITION is 70.33%.

`CCOC(=O)CC(C)Nc1nc(C2CCCC2)nc2c1cnn2C` (centres undefined): the INHIBITION stood at 57.64%.

For the compound `CN(C)S(=O)(=O)c1ccc(-c2nc(C#N)c(NC(C)(C)C)o2)o1`, the INHIBITION is reported as 1.3%.

As to `NC(=O)C1CN(C(=O)C2(c3ccc(F)cc3F)CCCC2)CCO1` (centres undefined), the INHIBITION is recorded as 56.49%.

As for `C[S+]([O-])c1nncn1CC(=O)c1ccc2c(c1)CCO2` (centres undefined), the INHIBITION is -0.75%.

As for `CCOC(=O)CNC(=O)Cn1c(-c2ccoc2)nc(C)c1C`, the INHIBITION was determined as -19.53%.

In the case of `CN(C)c1ncccc1CNC(=O)NCC(c1cccs1)N(C)C` (centres undefined), the INHIBITION amounted to 31.55%.

On to `CCCn1nc2c(cc1=O)CN(Cc1ncc(C(C)(C)C)o1)CC2`, for which the INHIBITION came out at 27.85%.

In the case of `CN(C)CC1(O)CCN(C(=O)c2ccc(-n3cnnc3)cc2Cl)C1` (centres undefined), the INHIBITION is on record as 21%.

As for `NC(=O)c1ccc(-c2nc3c(c(=O)[nH]2)CCNC3)cc1`, the INHIBITION was 41.78%.

On to `Cc1noc(C)c1CCC(=O)N1CCCCC1CNS(C)(=O)=O` (centres undefined), for which the INHIBITION is given as -3.46%.

On to `CC(C)NC(=O)CNC(=O)N1CCc2c([nH]c3ccc(Cl)cc23)C1`, for which the INHIBITION was 43.4%.

The values are drawn from ChEMBL document CHEMBL4513216, “Probing the Open Global Health Chemical Diversity Library for Multistage-Active Starting Points for Next-Generation Antimalarials” (ACS Infect Dis, 2020).
